This is an account of results in PubChem BioAssay (EPA / NIEHS).

Assay [1] can be described thus: ATG_XTT_Cytotoxicity: Cytotoxicity Assessment in the Attagene TRANS-FACTORIAL HepG2 Assay (AID 2283584). In a few lines: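 Viability endpoint from XTT after 24 h chemical exposure of reporter-transfected human HepG2 liver cells; signal loss fitted relative to DMSO negative control.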
Read-out in assay [2]: solute carrier (SLCO1B1), SLCO1B1 (gene 10599)
As to the kind of experiment: LTEA_HepaRG_SLCO1B1: Life Technologies and Expression Analysis (LTEA) Assay for solute carrier (SLCO1B1) using HepaRG (AID 2283530; active = hit-call score of the fitted dose curve at least 0.9, where 1 is the maximum; inactive = score below 0.9). The following applies: mRNA level, 48 h; actives raise or lower the signal. The method in brief:
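SLCO1B1 transcript levels were quantified by TaqMan qRT-PCR using three housekeeping genes for normalization. This followed 48 h chemical exposure (100 uM top, half-log, 8 points, 0.5% DMSO) of HepaRG liver cells, with gain or loss fitted relative to DMSO.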

Read-out in assay [3]: sulfotransferase 2A1 (SULT2A1), SULT2A1 (gene 6822)
Briefly: LTEA_HepaRG_SULT2A1: Life Technologies and Expression Analysis (LTEA) Assay for sulfotransferase 2A1 (SULT2A1) using HepaRG (AID 2283531; active = hit-call score of the fitted dose curve at least 0.9, where 1 is the maximum; inactive = score below 0.9). The following applies: mRNA level, 48 h; actives raise or lower the signal. In a few lines:
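Expression change of SULT2A1, by qRT-PCR with three housekeeping-gene normalization, was scored bidirectionally versus DMSO. Cells: differentiated HepaRG, dosed in duplicate for 48 h across 8 points, highest 100 µM, half-log dilution, 0.5% DMSO.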

Read-out in assay [4]: Transforming Growth Factor (TGFA), TGFA (gene 7039)
Briefly: LTEA_HepaRG_TGFA: Life Technologies and Expression Analysis (LTEA) Assay for Transforming Growth Factor (TGFA) using HepaRG (AID 2283532; active = hit-call score of the fitted dose curve at least 0.9, where 1 is the maximum; inactive = score below 0.9). Particulars: mRNA level, 48 h; actives raise or lower the signal. In a few lines: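 HepaRG (human liver line), 48 h exposure, 8 conc. half-log down from 100 uM, 0.5% DMSO vehicle, duplicates; serum-free induction medium. TGFA mRNA by TaqMan qRT-PCR, ACTB/GAPDH/POLR2A normalization; gain/loss fit vs DMSO.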

Read-out in a further assay: TIMP1, TIMP1 (gene 7076)
As to the kind of experiment: LTEA_HepaRG_TIMP1: Life Technologies and Expression Analysis (LTEA) Assay for TIMP1 using HepaRG (AID 2283534; active = hit-call score of the fitted dose curve at least 0.9, where 1 is the maximum; inactive = score below 0.9). Particulars: mRNA level, 48 h; actives raise or lower the signal. In a few lines:
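Bidirectional change in TIMP1 transcript versus 0.5% DMSO, measured by TaqMan qRT-PCR with three housekeeping genes for normalization. HepaRG human liver cells dosed 48 h in duplicate, top concentration 100 uM with half-log dilutions.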

Read-out in assay [5]: Tumor necrosis factor receptor 1 (TNFRSF1A), TNFRSF1A (gene 7132)
Briefly: LTEA_HepaRG_TNFRSF1A: Life Technologies and Expression Analysis (LTEA) Assay for Tumor necrosis factor receptor 1 (TNFRSF1A) using HepaRG (AID 2283535; active = hit-call score of the fitted dose curve at least 0.9, where 1 is the maximum; inactive = score below 0.9). Particulars: mRNA level, 48 h; actives raise or lower the signal. In a few lines: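 mRNA measured by qRT-PCR (TaqMan, Fluidigm arrays) against ACTB/GAPDH/POLR2A housekeepers after 48 h chemical exposure of HepaRG cells. Top concentration 100 uM, half-log 8-point series, duplicates; vehicle 0.5% DMSO, both fit directions.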

Read-out in assay [6]: Thyroid Hormone Responsive (THRSP), THRSP (gene 7069)
Briefly: LTEA_HepaRG_THRSP: Life Technologies and Expression Analysis (LTEA) Assay for Thyroid Hormone Responsive (THRSP) using HepaRG (AID 2283536; active = hit-call score of the fitted dose curve at least 0.9, where 1 is the maximum; inactive = score below 0.9). The following applies: mRNA level, 48 h; actives raise or lower the signal. In a few lines: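 mRNA induction or loss relative to 0.5% DMSO vehicle was fitted bidirectionally across an eight-point curve whose highest exposure was 100 uM. Human HepaRG liver cells received chemicals in duplicate over 48 h before RNA extraction.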

Read-out in assay [7]: UDP glucuronosyltransferase (UGT1A1), UGT1A1 (gene 54658)
Briefly: LTEA_HepaRG_UGT1A1: Life Technologies and Expression Analysis (LTEA) Assay for UDP glucuronosyltransferase (UGT1A1) using HepaRG (AID 2283538; active = hit-call score of the fitted dose curve at least 0.9, where 1 is the maximum; inactive = score below 0.9). The following applies: mRNA level, 48 h; actives raise or lower the signal. In a few lines:
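Readout is UGT1A1 transcript level by qRT-PCR, normalized to three housekeeping genes, after 48 h chemical treatment of HepaRG cells. Concentrations ran from 100 uM down in half-log steps with 0.5% DMSO, and gain or loss relative to DMSO was fitted.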

Read-out in assay [8]: UDP glucuronosyltransferase (UGT1A6), UGT1A6 (gene 54578)
As to the kind of experiment: LTEA_HepaRG_UGT1A6: Life Technologies and Expression Analysis (LTEA) Assay for UDP glucuronosyltransferase (UGT1A6) using HepaRG (AID 2283539; active = hit-call score of the fitted dose curve at least 0.9, where 1 is the maximum; inactive = score below 0.9). Particulars: mRNA level, 48 h; actives raise or lower the signal. In a few lines:
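Expression was quantified by TaqMan qRT-PCR on Fluidigm arrays with ACTB/GAPDH/POLR2A normalization and bidirectional fitting against 0.5% DMSO. HepaRG cells (~100,000/well) were treated in duplicate for 48 h at eight half-log concentrations up to 100 uM in serum-free induction medium.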

Read-out in assay [9]: X-box binding protein 1 (XBP1), XBP1 (gene 7494)
Briefly: LTEA_HepaRG_XBP1: Life Technologies and Expression Analysis (LTEA) Assay for X-box binding protein 1 (XBP1) using HepaRG (AID 2283540; active = hit-call score of the fitted dose curve at least 0.9, where 1 is the maximum; inactive = score below 0.9). The following applies: mRNA level, 48 h; actives raise or lower the signal. The method in brief: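 XBP1 transcript by qRT-PCR (housekeeping-normalized: ACTB, GAPDH, POLR2A) after 48 h chemical treatment of HepaRG cells, 8-point half-log series topping at 100 uM, vehicle 0.5% DMSO. Gain and loss of signal fitted relative to DMSO.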

The nature of assay [10]: LTEA_HepaRG_LDH_cytotoxicity: Cytotoxicity Assessment in the Life Technologies and Expression Analysis (LTEA) Assay (AID 2283563). The method in brief:
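LDH release into culture medium read after 48 h chemical treatment of HepaRG cells. Duplicate wells, eight-point half-log series topping at 100 uM, 0.5% DMSO vehicle and baseline.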

Assay [11] can be described thus: TOX21_p53_BLA_p2_viability: Viability Assessment in the Tox21 HCT-116 p53 Agonism Beta-lactamase Assay, Phase 2 (AID 2283591).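 Also: compound exposure lasted 16 h at 37 °C; actives lower the ATP signal meaning cytotoxicity.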 In a few lines:
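Cytotoxicity readout: CellTiter-Glo ATP luminescence, 30 min at room temperature, after the beta-lactamase read. Cells were HCT116 exposed 16 h at 37C to compounds pin-transferred at 217-fold dilution from DMSO stocks.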

Assay [12] addresses Cellular tumor antigen p53 (Homo sapiens) (UniProt P04637). As to the kind of experiment: TOX21_p53_BLA_p2_ratio: Tox21 HCT-116 p53 Agonism Beta-lactamase Assay, Ratio, Phase 2 (AID 2283592). The method in brief:
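Gain-of-signal p53 agonism was scored from the beta-lactamase FRET ratio (460/530 nm, 405 nm excitation) in HCT116 cells treated 16 h at 37C, 5% CO2, with DMSO serving as negative control and baseline.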

A short description of assay [13]: TOX21_p53_BLA_p3_viability: Viability Assessment in the Tox21 HCT-116 p53 Agonism Beta-lactamase Assay, Phase 3 (AID 2283593).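 Also: cells exposed to compound for 16 h before reading.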 The method in brief: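 Cellular ATP was quantified by CellTiter-Glo luminescence, read after 30 min at room temperature. Beforehand, HCT116 cells (4000/well) received compound 5 h post-seeding, 217-fold diluted from DMSO, then incubated 16 h at 37C.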

Assay [14] deals with Cellular tumor antigen p53 (Homo sapiens) (UniProt P04637). Briefly: TOX21_p53_BLA_p3_ratio: Tox21 HCT-116 p53 Agonism Beta-lactamase Assay, Ratio, Phase 3 (AID 2283596). The method in brief:
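HCT116 p53-bla cells (4000/well) given compound in DMSO (217-fold dilution) after 5 h, incubated 16 h at 37C. CCF4-AM substrate 2 h at room temperature; 460/530 nm emission ratio, gain fitted against DMSO.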

Assay [15] is described as follows: TOX21_p53_BLA_p4_viability: Viability Assessment in the Tox21 HCT-116 p53 Agonism Beta-lactamase Assay, Phase 4 (AID 2283597).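 Also: hits lower the luminescence signal meaning cytotoxicity.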 In a few lines:
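Following a 16 h exposure at 37C, the treated HCT116 wells were first read for the FRET ratio. They were then lysed with CellTiter-Glo, and ATP luminescence was recorded after 30 min at room temperature.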

In assay [16] the target is Cellular tumor antigen p53 (Homo sapiens) (UniProt P04637). Briefly: TOX21_p53_BLA_p5_ratio: Tox21 HCT-116 p53 Agonism Beta-lactamase Assay, Ratio, Phase 5 (AID 2283599). In a few lines: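 Beta-lactamase reporter ratio (blue 460 nm over green 530 nm, 405 nm excitation) after 2 h CCF4-AM loading, in HCT-116 cells exposed 16 h at 37 C to compounds pinned at 217-fold dilution. Increases relative to DMSO baseline scored.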

Assay [17] can be described thus: TOX21_p53_BLA_p5_viability: Viability Assessment in the Tox21 HCT-116 p53 Agonism Beta-lactamase Assay, Phase 5 (AID 2283600). In a few lines: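 After the 460/530 nm beta-lactamase measurement, the wells received an ATP-detection luciferase reagent; signal was read 30 min later at RT. Compound treatment lasted 16 h on cells pre-incubated 5 h post-seeding.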

Results filed as inconclusive are left out. Active and inactive are the calls of the source. The calls were made as follows, unless noted: active = hit-call score of the fitted dose curve at least 0.9, where 1 is the maximum; inconclusive = response in the unintended direction; inactive = score below 0.9.

Cellular tumor antigen p53 (Homo sapiens), sequence (P04637 whole entry, looked up): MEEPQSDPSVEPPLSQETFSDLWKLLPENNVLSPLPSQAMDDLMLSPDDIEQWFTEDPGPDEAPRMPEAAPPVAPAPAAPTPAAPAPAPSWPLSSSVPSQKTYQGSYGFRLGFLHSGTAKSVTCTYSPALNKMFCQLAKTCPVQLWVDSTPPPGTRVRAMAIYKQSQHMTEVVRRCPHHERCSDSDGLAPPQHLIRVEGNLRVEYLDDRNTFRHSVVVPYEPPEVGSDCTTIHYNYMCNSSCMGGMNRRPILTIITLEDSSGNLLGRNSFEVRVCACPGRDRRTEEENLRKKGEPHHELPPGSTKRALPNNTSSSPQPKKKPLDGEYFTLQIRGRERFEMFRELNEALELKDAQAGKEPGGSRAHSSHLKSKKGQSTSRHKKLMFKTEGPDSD

As for `N#C/C=C/c1ccccc1`, the call in assay [1] was inactive.

With `CCOP(=O)(O)C(N)=O`, in [1], the compound was classed as inactive.

Take `CC(C)(C)c1ccccc1OP(=O)(Oc1ccccc1)Oc1ccccc1`: the call in [1] was inactive.

On to `COP(=O)(CCC(=O)NCO)OC`, for which the compound was called inactive in assay [1].

Turning to `CCCCC(CC)COP(=O)(Oc1ccccc1)Oc1ccccc1` (stereo not drawn), the outcome in [1] was inactive.

Consider `CCOP(=S)(OCC)SCSc1ccc(Cl)cc1`, for which the compound was classed as inactive in assay [1].

`Nc1ccc(Sc2ccc(N)cc2)cc1`: the compound was called inactive in assay [1].

As for `Cc1cc(C)c(C(=O)P(=O)(c2ccccc2)c2ccccc2)c(C)c1`, the result in assay [1] was inactive.

With `Nc1cc2c3c(c1)C(c1ccccc1)=N[C@@H](NC(=O)c1cccnc1)C(=O)N3CC2`, the outcome is “inactive” in assay [2]; “inactive” in assay [3]; “inactive” in assay [4]; “inactive” with TIMP1, TIMP1 (gene 7076); “inactive” in [5]; “inactive” in assay [6]. For the same compound, the result in [7], in assay [8], in assay [9] and in assay [10] was inactive.

For `Clc1ccc(Oc2ccccc2)cc1`, the call in assay [1] was inactive.

As to `CCOC(=O)c1ccccc1N`, in assay [1], the compound was classed as inactive.

`CCCCc1ccccc1`: the outcome in assay [2] is “inactive”; in [3] it was “inactive”; in [4], “inactive”; with TIMP1, TIMP1 (gene 7076), “inactive”; in assay [5], “inactive”; in assay [6] it was “inactive”. For the same compound, the outcome in assay [7], in assay [8], in assay [9], in assay [10] and in assay [1] was inactive.

As for `CCOP(=S)(OCC)SCSCC`, the outcome in assay [2] was “inactive”; in assay [3], “inactive”; in assay [4], “inactive”; in the assay with TIMP1, TIMP1 (gene 7076), “inactive”; in [5] it was “inactive”; in assay [6], “inactive”. Besides, the compound was classed as inactive in assay [7], in [8], in assay [9], in assay [10] and in [1].

The AC50 is the midpoint of the concentration-response curve, whichever way the signal moves. For the compound `CCCCN(CCCC)SN(C)C(=O)Oc1cccc2c1OC(C)(C)C2`, the outcome in assay [2] was “inactive”; in [3], “inactive”; in [4] it was “inactive”; with TIMP1, TIMP1 (gene 7076), “inactive”; in [5], “inactive”; in [6], “inactive”. Also, the result in [8], in assay [9], in assay [10] and in [1] was inactive. The AC50 in assay [7] was 10 µM (active).

In the case of `O=S1(=O)OCC2C(CO1)C1(Cl)C(Cl)=C(Cl)C2(Cl)C1(Cl)Cl` (stereo not drawn), the compound was called inactive in assay [1], in [11], in assay [12], in assay [13], in assay [14] and in assay [15]. Further, the result in [16] and in [17] was inactive.

Take `CCCCC(CC)COC(=O)c1c(Br)c(Br)c(Br)c(Br)c1C(=O)OCC(CC)CCCC` (stereo not drawn): the result in [12], in [14] and in assay [16] was inactive.

Turning to `C=C(C)C(=O)OCC1CO1` (stereo not drawn), the compound was classed as inactive in assay [1], in assay [11], in assay [12], in assay [13], in [14] and in assay [15]. The result in assay [16] and in [17] was inactive.

Regarding `CCCCOCC1CO1` (stereo not drawn), the call in [1], in [12], in [14], in assay [16] and in assay [17] was inactive.

On to `O=c1ssc(Cl)c1Cl`, for which the compound was classed as inactive in assay [1], in [11], in assay [12] and in assay [17]. Moreover, the AC50 was 73.7 µM (active) in assay [13] and 61.2 µM (active) in assay [14].
